# Screening results: PubChem, Broad Institute
# aSyn 5UTR act: Activators via SNCA 5'UTR binding, MLPCN. activity score, % (tested at 7.5 µM), hits read low. hit rate 7.1% among 300,000. alpha-synuclein 5'UTR reporter, activators screen; in the data active = activity score below about -60%
# Active calls of the source: *. A selection follows.
SMILES,aSyn 5UTR act
CC1(C)C2C/C(=N\O)C(C)(/[N+]([O-])=C/c3cccc([N+](=O)[O-])c3)CC21 (stereo unspecified),-62.4*
OCC1CCCN(C(=S)Nc2ccc(Oc3ccccc3)cc2)C1 (stereo unspecified),-135.2*
CCOc1c(OC(C)=O)ccc(/C=C/c2ccc3cccc(OC(C)=O)c3n2)c1[N+](=O)[O-],-378.3*
Cc1ccc(NC(=O)c2ccc([N+](=O)[O-])cc2Cl)nc1,-119.2*
C#CCN1C(=O)S/C(=C/c2cc(C)n(CC)c2C)C1=O,-193.2*
Cc1ccc(-n2ncc(Cl)c2C(=O)NCc2ccccc2)cc1,-83.1*
C=C(C)CSc1nc2ncc(Cl)cc2[nH]1,-73.7*
COc1ccc(C(=O)Nc2nccs2)cc1,-119.9*
CN(Cc1ccccc1)c1ncnc2c1cnn2-c1ccccc1,-168.7*
Nc1ccc(C(=O)c2ccc3c(c2)OCCO3)cc1N,-166.2*
Cc1c(C)n(CCc2ccccc2)c2ncnc(NCCCO)c12,-140.8*
O=C(CN1C(=O)c2ccccc2S1(=O)=O)c1cccc(Br)c1,84.2
O=C(Nc1ccc(Cc2ccncc2)cc1)c1cccs1,-65.7*
Cc1ccc(Nc2ncc3c(n2)CC(C)CC3=O)c(C)c1 (stereo unspecified),-81.5*
CCOc1ccc(-c2nc(CCl)cs2)cc1OC,-104.5*
O=C(Nc1ccc(F)c(F)c1)NC1CCCCC1,-86.2*
O=C(CCN1C(=O)/C(=C/C=C/c2ccccc2)SC1=S)Nc1nc2ccccc2s1,-61.7*
CCCN1CCC(=O)N([C@H](CSc2ccccc2)c2ccccc2)CC1,-72.1*
Cc1ccc(C(=O)Nc2ccc3c(c2)CCC3)o1,-134.4*
COc1ccc(OCc2cnc(Cl)s2)cc1,-82.0*
c1ccc(CN2CCN(c3cnc4ccccc4n3)CC2)cc1,-208.4*
Cc1nc(NC(=O)/C=C/c2ccccc2)sc1C(=O)N(C)C,-165.8*
CCC(=O)NC(=S)Nc1ccc(NC(=O)c2ccco2)cc1,-86.4*
Cc1ccc(S(=O)(=O)CC(=O)c2ccc3c(c2)OCCO3)cc1,-69.7*
Fc1ccc(-n2nnc(-c3cnc4ccccc4c3)n2)cc1,93.8
SMILES,aSyn 5UTR act
Cn1c(=S)[nH]c2sc3c(c2c1=O)CCC(C(C)(C)C)C3 (stereo unspecified),-87.3*
COCCn1c(C)cc(C2=NNC(=Nc3ccccc3)SC2)c1C,-79.3*
Cc1nc(NC(=O)c2cccc(Cl)c2)sc1C(=O)N1CCCCC1,-137.9*
CN(C)N=Nc1ccc(-c2cn(Cc3ccccc3)cn2)cc1,-74.2*
O=[N+]([O-])c1cccc2ccc(/C=C/c3ccc(F)cc3)nc12,-291.1*
CC(=O)Oc1oc(-c2ccccc2)nc1/C=N/c1ccccn1,-71.6*
CNC(=S)Nc1ccc(Nc2ccccc2)cc1,-95.0*
COc1ccccc1/C=C1\SC(=O)N(CCC(=O)NNC(=O)c2ccccc2Cl)C1=O,-74.4*
Fc1cc(Br)ccc1NC(=S)NCCc1ccccc1,-118.6*
COc1ccc(NC(=S)N/N=C/c2ccc(F)cc2)cc1OC,-73.2*
Cc1nc(-c2ccc(C(=O)Nc3ccc(F)cc3)cc2)cs1,-108.6*
O=C(Nc1ccccn1)c1cccs1,-113.4*
CC1CCN(c2ccc(NC(=O)c3ccc(Br)o3)cc2)CC1,-143.7*
O=C(N/N=C/C1CCCCC1)c1ccccn1,-115.8*
COC(=O)C(Cc1ccc(OC(=O)c2ccc(C)cc2)cc1)N1Cc2ccccc2C1=O (stereo unspecified),-66.7*
C/C(=N\NC(=O)c1ccoc1C)c1ccccc1,-127.4*
CC(=O)N1c2ccc(S(=O)(=O)N3CCC(C(=O)NCc4ccccc4Cl)CC3)cc2CC1C (stereo unspecified),-181.5*
COc1ccc(C(=O)/C=C/C(=O)N(CC(=O)NC2CCCCC2)CC2CCCO2)c(O)c1 (stereo unspecified),73.4
Cc1cc(NCCCn2ccnc2)n2nc(C)c(-c3ccc(Cl)cc3)c2n1,53.8
Cc1cc(=O)[nH]c2nnc(-c3ccc(Br)cc3)n12,-62.3*
Nn1c(SCc2ccccc2F)nnc1-c1ccccn1,-124.8*
Nc1ccccc1C(=O)NNC1=C(C(=O)C(F)(F)F)CCC1,-277.8*
Nc1ccccc1N=Nc1ccccc1N,-221.7*
Cc1nc(NC(=O)c2ccccc2)sc1-c1csc(Nc2ccc(Cl)cc2Cl)n1,-83.6*
O=C(Nc1ccc(F)cc1)NC1CCCCC1,-111.2*
SMILES,aSyn 5UTR act
Brc1ccc(N=NNc2ccccc2)cc1,-188.4*
CS/C(N)=N/N=C/c1ccc([N+](=O)[O-])cc1,-133.1*
CCN1CCN(c2nc(Nc3cccc(OC)c3)nc(N)c2[N+](=O)[O-])CC1,-86.4*
C/C(=C\c1ccccc1)C(=O)NCCc1ccccc1,-62.2*
Cc1nc2ccccc2nc1N/N=C/c1ccc(O)cc1,-87.3*
COc1ccc(/C=C2\CCCC(C(=O)C(F)(F)F)=C2O)cc1,-67.2*
Cc1c(CCC(=O)N2CCC(C(=O)O)(c3ccccc3)CC2)c(=O)oc2cc3oc4c(c3cc12)CCCC4,67.5
COC(=O)C(C)N1C(=O)S/C(=C/c2cc(C)n(C(C)C)c2C)C1=O (stereo unspecified),-127.2*
CCOC(=O)c1cnn(-c2ncnc3c2oc2ccccc23)c1N,-98.4*
C=CCc1c(C)nc(-c2ccccc2)nc1N/N=C/c1ccncc1,-95.1*
CCOC(=O)c1ccc(N/C=C/C(=O)c2ccco2)cc1,-85.0*
COc1ccc(-n2nc([N+](=O)[O-])c(=NCc3ccco3)n2O)cc1,-83.2*
Cc1ccc([N+](=O)[O-])cc1N/C=C1\CCc2ccccc2C1=O,-163.2*
COc1ccc(-c2cc(C(=O)Nc3cccc(C(C)=O)c3)no2)cc1,-76.1*
O=C(Nc1ccc2c(c1)OCCO2)c1cc2sccc2n1Cc1ccccc1,-102.4*
CC(=O)Cn1nnc2sc3c(c2c1=O)CCC(C(C)(C)C)C3 (stereo unspecified),-112.6*
COC(=O)c1cc(NC(=O)c2c(Cl)nc3sccn23)cc(C(=O)OC)c1,79.5
CCOC(=O)c1sc(/N=C/c2c(O)ccc3ccccc23)cc1C,-72.6*
COc1ccc(C(O)(CC(C)C)C(CN2CCOCC2)c2ccccc2)cc1 (stereo unspecified),66.0
CCN=C1NN=C(c2c[nH]c3ccccc23)CS1,-68.0*
COc1ccccc1-c1noc(-c2cccs2)n1,-235.7*
C/C(N)=C(/C#N)C(=O)CSc1nc2ccc(C)cc2[nH]1,-182.9*
CCc1cc(CNC(=O)CCc2nnc(CCCc3ccccc3)o2)on1,-129.1*
CCOC(=O)c1c(-c2ccccc2)cn2c(C)cc(C)nc12,-150.2*
O=C(CCN1C(=O)/C(=C/c2ccccc2Cl)SC1=S)N1CCCC1,-115.4*
SMILES,aSyn 5UTR act
CC(C)(C)C(=O)NC(=S)NCCc1ccccc1,-92.0*
CCCn1c(NCc2cccc(OC)c2O)nc2ccccc21,-82.0*
N#Cc1cc2ccc(N3CCOCC3)cc2cc1C#N,-72.6*
O=C(Nc1nnc(C(F)(F)F)s1)C1COc2ccccc2O1 (stereo unspecified),-69.1*
COc1ccc2c(COC(=O)c3n[nH]c4ccccc34)cc(=O)oc2c1,-180.4*
COc1cc2ccccc2cc1C(=O)Nc1ccc(N2CCN(C)CC2)cc1,-175.8*
CCCCC[C@H](O)/C=C/[C@@H]1[C@@H](C/C=C\CCCC(=O)OC)[C@@H](O)C[C@H]1O,44.3
O=C(c1ccco1)N1CCN(c2ncnc3c2oc2ccccc23)CC1,-113.1*
CCOc1ccccc1CNC(=O)c1cc2oc3ccccc3c2n1C,50.9
COc1ccc2[nH]c(=O)c(CN(Cc3cccs3)S(=O)(=O)c3cccc4nsnc34)cc2c1,75.9
O=[N+]([O-])c1ccc(N2CCc3ccccc3C2)cc1,-117.4*
O=C(N/N=C(\Cc1ncc[nH]1)c1ccccc1)c1ccccc1,74.2
